Measurements published in the supplement of paper PMC7411640.
Structures can show the parent of a compound that is named as a salt.

Test system: MDA-MB-468
Test: phospho-S6 immunofluorescence (DAPI-normalised), per-plate z-score; higher = higher phospho-S6 signal (less pathway suppression)
Conditions: 24 h
Procedure: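 GPCR-targeted compound library (MedChemExpress HY-L006) tested on MDA-MB-468 PTEN-null TNBC cells in 384-well plates at 0.1, 1 or 10 uM, combined with vehicle, GDC0941 450 nM or lapatinib 1 uM, for 24 h. Phospho-S6 (S240/244) immunofluorescence normalised to DAPI and expressed as a per-plate z-score; values are the mean of biological triplicates.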

SMILES | phospho-S6 immunofluorescence (z-score) (co-treatment: GDC0941 450 nM) | phospho-S6 immunofluorescence (z-score) (co-treatment: lapatinib 1 uM) | phospho-S6 immunofluorescence (z-score) (co-treatment: vehicle)
CCCCN1CCC(CNC(=O)c2c3n(c4ccccc24)CCCO3)CC1 [Piboserod] (compound 10 µM) | -0.39 | -0.44 | 0.08
CCC1(c2c[nH]cn2)Cc2ccccc2C1 [Atipamezole (hydrochloride)] (compound 10 µM) | -0.61 | 0.37 | 1.24
Cn1cc(C(=O)[C@@H]2CCc3[nH]cnc3C2)c2ccccc21 [Ramosetron (Hydrochloride)] (compound 10 µM) | -1.27 | 0 | -0.92
Clc1ccc(Cn2c(CN3CCCC3)nc3ccccc32)cc1 [Clemizole (hydrochloride)] (compound 10 µM) | -3.06 | 0.26 | -1.37
O=c1cc(CN2CCOCC2)occ1OCCCCCSc1ccnc2cc(C(F)(F)F)ccc12 (compound 10 µM) | -2.93 | -3.04 | -3.82
CC(C)N(CCCCOCC(=O)NS(C)(=O)=O)c1cnc(-c2ccccc2)c(-c2ccccc2)n1 (compound 10 µM) | 0.87 | 0.26 | -0.38
C[C@@H](O)[C@@H]1NC(=O)[C@H](CCCCN)NC(=O)[C@@H](Cc2c[nH]c3ccccc23)NC(=O)[C@H](Cc2ccccc2)NC(=O)[C@@H](NC(=O)[C@H](N)Cc2ccccc2)CSSC[C@@H](C(=O)N[C@H](CO)[C@@H](C)O)NC1=O [Octreotide (acetate)] (compound 10 µM) | 0.59 | 1.9 | -0.73
C=CCN1CCc2nc(N)sc2CC1 (compound 10 µM) | 0.68 | 0.22 | 0.33
CNCC(O)c1ccc(O)c(O)c1 [L-Epinephrine] (compound 10 µM) | 0.44 | 2.36 | -0.3
